Data from ChEMBL document CHEMBL3433997, “St. Jude Leishmania screening dataset” (2016).

Experiments:
Type in all cases: functional
[1] = target: Solute carrier family 2, facilitated glucose transporter member 1 (Homo sapiens) (UniProt P11166); test: ST_JUDE_LEISH: Cytotoxicity at 2uM final concentration against transgenic Leishmania Mexicana promastigotes LmGLUT1 that are glucose transport deficient and complemented with the human glucose transporter GLUT1. Activity is measured by DNA content using SYBR green in vitro
[2] = target: Hexose transporter 1 (Plasmodium falciparum) (UniProt O97467); test: ST_JUDE_LEISH: Cytotoxicity at 2uM final concentration against transgenic Leishmania Mexicana promastigotes LmPfHT that are glucose transport deficient and complemented with the Plasmodium falciparum hexose transporter. Activity is measured by DNA content using SYBR green in vitro
[3] = target: Glucose transporter (Leishmania mexicana) (UniProt O61059); test: ST_JUDE_LEISH: Cytotoxicity at 2uM final concentration against transgenic Leishmania Mexicana promastigotes LmGT2 that are glucose transport deficient and complemented with the L. Mexicana glucose transporter 2. Activity is measured by DNA content using SYBR green in vitro

Solute carrier family 2, facilitated glucose transporter member 1 (Homo sapiens), sequence (P11166 whole entry): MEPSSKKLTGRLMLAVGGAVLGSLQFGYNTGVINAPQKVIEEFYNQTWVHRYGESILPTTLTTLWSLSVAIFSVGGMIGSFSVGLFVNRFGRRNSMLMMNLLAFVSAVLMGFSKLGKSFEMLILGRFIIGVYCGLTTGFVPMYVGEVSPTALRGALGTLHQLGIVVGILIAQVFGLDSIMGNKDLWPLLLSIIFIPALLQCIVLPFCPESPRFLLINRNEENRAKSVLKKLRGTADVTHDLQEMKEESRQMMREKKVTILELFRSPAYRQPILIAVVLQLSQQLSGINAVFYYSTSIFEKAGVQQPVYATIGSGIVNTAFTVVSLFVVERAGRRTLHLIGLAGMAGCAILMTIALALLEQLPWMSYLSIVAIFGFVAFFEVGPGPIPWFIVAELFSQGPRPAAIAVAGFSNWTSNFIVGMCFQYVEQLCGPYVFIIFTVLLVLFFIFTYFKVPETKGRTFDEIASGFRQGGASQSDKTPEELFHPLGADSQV

Row | SMILES | inhibition [1] [%] | inhibition [2] [%] | inhibition [3] [%]
1 | O=C(COc1ccc(Cl)c(Cl)c1)NCCCCCN1CCCN(C(=O)Nc2ccc(Cl)c(Cl)c2)CC1 | 4.35 | 3.1 | 2.27
2 | O=C(Nc1ccc(C(=O)Oc2ccc(-c3ccccc3)cc2)cc1)N[C@@H](Cc1ccc(O)cc1)C(=O)NC1CCN(Cc2ccc(O)cc2)C1 (stereo partly specified) | 2.56 | 2.9 | 4.33
3 | O=c1cc(NCCCNCc2cc3c(Cl)cccc3s2)[nH]c2ccccc12 | -1.61 | -0.8 | -2.02
4 | COc1ccc(Nc2nc(NCc3cccc(NS(C)(=O)=O)c3)cc(-c3ccc(OC)cc3)n2)cc1 | 4.4 | 5.23 | 1.09
5 | CO/C(=C\C=C\c1cc2cc(Cl)c(Cl)cc2[nH]1)C(=O)NCCCNCCN(C)c1ccccc1 | 4.77 | 2.76 | 1.74
6 | COc1cc2nc(-c3ccc(Br)cc3)cc(N)c2cc1OC | 64.2 | 23.6 | 29.1
7 | FC(F)(F)c1ccc2[nH]c(-c3ccc(-c4ccc(CNCc5cnn(-c6ccccc6)n5)cc4)cc3)nc2c1 | 2.68 | 0.52 | 0.17
8 | CCOc1ccc2[nH]c(C)cc(=NN=Cc3ccc(Cl)cc3)c2c1 | -0.27 | 0.45 | -1.27
9 | COc1ccc(CNC2Cc3ccccc3C2)cc1-c1ccc(S(=O)(=O)NCc2ccccc2)s1 | 6.85 | 4.6 | 4.36
10 | Cc1nccn1Cc1cc(C(C)(C)C)c(O)c(C(C)(C)C)c1 | 3.44 | 2.22 | 3.5
11 | NCC1CCCN1Cc1ccc(-c2ccc(-c3nc4cc(C(F)(F)F)ccc4[nH]3)s2)cc1 (stereo unspecified) | 1.42 | -0.28 | -0.19
12 | CCNc1cc(C(=O)N[C@@H](Cc2ccccc2)[C@H](O)CNC2CCC(F)(F)CC2)c(F)c(N2CCCCS2(=O)=O)c1 | -0.9 | -1.47 | -1.39
13 | CCOc1ccc2c(=NN=Cc3ccccc3OC)cc(C)[nH]c2c1 | 7.35 | 7.09 | 6.71
14 | CC(C)CCCC(C)NC[C@@H](O)[C@H](Cc1ccccc1)NC(=O)c1cc(N2CCCC2=O)cc(N(c2ccccc2)S(C)(=O)=O)c1 (stereo partly specified) | 1.85 | 2.61 | 1.65
15 | O=C(Nc1ccc(Cl)c(Cl)c1)N1CCC(NCc2cccc([N+](=O)[O-])c2)CC1 | 4.54 | 1.1 | 3.26
16 | CC1(CCCCN2CCC(Oc3ccc(F)cc3F)CC2)C(=O)Nc2ccccc21 (stereo unspecified) | 3.9 | 3.15 | 5.35

Row | SMILES | inhibition [1] [%] | inhibition [2] [%] | inhibition [3] [%]
17 | NC(=O)c1cnc2cc(-c3ccncc3)cc(Nc3ccc(NC(=O)C4CCCCC4)cc3)c2c1 | 2.17 | 2.89 | 1.29
18 | CC1CCN(CCCNc2ccc(C(=O)Nc3ccc(C(F)(F)F)cc3)cc2[N+](=O)[O-])CC1 | 4.71 | 1.65 | 5.07
19 | Cc1cc(C)c(C(=O)Nc2n[nH]c3nnc(-c4cccc(F)c4F)cc23)c(C)c1 | 0.09 | -0.09 | 0.28
20 | CN(C)Cc1cc2c(O)c(Cc3ccccc3)ccc2o1 | 2.65 | 4.63 | 3.94
21 | O=C(c1ccccc1NN=C1C(=O)N(c2ccccc2)N=C1c1ccccc1)N1CCOCC1 | -1.67 | 1.67 | 8.03
22 | Oc1ccc2nc(NCCCc3ccccc3)nc(NCCc3ccccc3)c2c1 | 3.71 | 4.97 | -0.15
23 | CCCS(=O)(=O)c1nc(S(=O)(=O)c2ccc(Cl)cc2)c(N2CCCCC2)s1 | 0.14 | 0.19 | -1.01
24 | CCn1c(C=Cc2cc(Br)ccc2O)nc2ccccc2c1=O | -1.02 | 0.39 | 0.51
25 | CCN(CC)CCN(Cc1ccc(-c2ccc(C(F)(F)F)cc2)cc1)C(=O)Cn1c(CCc2cccc(F)c2F)nc(=O)c2ccc(C(F)(F)F)cc21 | 1.5 | 1.49 | 1.99
26 | O=C(NCCCCN1CCC(c2ccc3ccccc3c2O)CC1)c1ccc(-c2ccc(Cl)cc2)cc1 | 5.43 | 3.32 | 3.45
27 | COc1ccc(Nc2nccc(N3CCC(NC(=O)C(C)c4ccc(Cl)cc4)CC3)n2)cc1 (stereo unspecified) | 0.43 | 0.07 | 0.26
28 | Cc1ccc(NC(=O)NC2CCN(CCCCCNC(=O)/C=C/c3ccc(Cl)c(Cl)c3)CC2)cc1C | -0.29 | -0.57 | -1.51
29 | Cc1cc(=NN=Cc2ccccn2)c2cc(F)ccc2[nH]1 | 4.3 | 5.11 | 0.4
30 | CC(C)(CNC(=O)C1CCN(Cc2ccc(Cl)cc2)CC1)c1nc(-c2ccc(Cl)c(O)c2)c(-c2ccncc2)[nH]1 | 6.62 | 6.8 | 9.13
31 | Cc1ccc(F)cc1S(=O)(=O)NCC(C)c1ccc(NC(=O)Nc2cccc(F)c2)cc1 (stereo unspecified) | 0.16 | 1.6 | -0.29
32 | O=C(c1csc(-c2cccnc2)n1)N1CCc2cc3nccc(N4CCN5CCC[C@H]5C4)c3cc21 | 15 | 8.81 | 5.59
